The text below walks through data of ChEMBL document CHEMBL1961873, “Compounds: GSK PKIS; Assays: Nanosyn kinase panel” (2012).

The target of the assay is Tyrosine-protein kinase Fer (Homo sapiens) (UniProt P16591). The settings on record: at 1 µM.
Sequence of Tyrosine-protein kinase Fer (Homo sapiens) (P16591 whole entry, looked up): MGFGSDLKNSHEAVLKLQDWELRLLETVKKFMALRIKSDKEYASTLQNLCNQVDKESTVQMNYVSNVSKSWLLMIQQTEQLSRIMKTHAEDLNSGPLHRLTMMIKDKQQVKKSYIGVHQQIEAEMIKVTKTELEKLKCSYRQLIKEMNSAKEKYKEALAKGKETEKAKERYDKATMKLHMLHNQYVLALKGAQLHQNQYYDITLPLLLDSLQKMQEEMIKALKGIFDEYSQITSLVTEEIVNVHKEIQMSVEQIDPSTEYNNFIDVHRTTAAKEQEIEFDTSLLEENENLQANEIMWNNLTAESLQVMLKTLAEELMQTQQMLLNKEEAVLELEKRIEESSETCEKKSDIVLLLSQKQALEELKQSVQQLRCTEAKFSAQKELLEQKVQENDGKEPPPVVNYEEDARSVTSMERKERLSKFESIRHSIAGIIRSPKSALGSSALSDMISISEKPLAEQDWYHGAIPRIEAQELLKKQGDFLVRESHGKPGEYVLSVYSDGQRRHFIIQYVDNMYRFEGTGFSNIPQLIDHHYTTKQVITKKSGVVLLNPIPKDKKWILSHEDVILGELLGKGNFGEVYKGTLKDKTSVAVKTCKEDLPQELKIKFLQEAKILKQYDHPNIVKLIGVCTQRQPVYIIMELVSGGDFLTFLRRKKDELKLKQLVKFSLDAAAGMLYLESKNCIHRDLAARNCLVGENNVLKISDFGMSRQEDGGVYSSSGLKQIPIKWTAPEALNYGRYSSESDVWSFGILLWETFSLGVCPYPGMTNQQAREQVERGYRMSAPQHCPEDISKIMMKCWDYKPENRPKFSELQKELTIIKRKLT
For the molecule `CS(=O)(=O)CCN(CC#N)Cc1ccc(-c2ccc3ncnc(Nc4ccc(OCc5cccc(F)c5)c(Cl)c4)c3c2)o1`, the inhibition is 1.14%.

In turn, `CC(=O)Nc1cccc(C#Cc2cncnc2Nc2ccc(OCc3cccc(F)c3)c(Cl)c2)n1` yielded an inhibition of 4.77%. The result for `COc1ccccc1Nc1ncc(-c2ccccc2)o1` reads 11.2%; that for `NS(=O)(=O)c1cccc(-c2ccc3c(NC(=O)C4CC4)n[nH]c3c2)c1`, 3.76%.

Consider `Cc1nnc(-c2ccc(C)c(-c3ccc(C(=O)Nc4cccc(C#N)c4)cc3)c2)o1`, for which the inhibition worked out at 1.72%. Molecule `COc1ccc(-c2nn3ncccc3c2-c2ccnc(Nc3ccc(Cl)c(C(F)(F)F)c3)n2)cc1` returned an inhibition of 3.06%. In the case of `O=C1NC(=O)C(c2ccc(Cl)cc2)=C1Nc1ccc(Cl)c(C(=O)O)c1`, the inhibition is 1.58%. On to `COC(=O)Nc1nc2cc(Oc3cccc(NC(=O)Nc4cc(C(F)(F)F)ccc4F)c3)ccc2[nH]1`, for which the inhibition is 1.61%.

For the molecule `O=C1NC(=O)C(c2cccc(Cl)c2)=C1Nc1ccc(O)c(Cl)c1`, the inhibition was 5.56%.

As for `CCCN1CCC=C(c2ccc(Nc3nc(Nc4ccccc4C(N)=O)c4cc[nH]c4n3)c(C)c2)C1`, the inhibition is 68.7%. The result for `Nc1nc(-c2ccc3c(c2)C(=Cc2cc(Br)c(O)c(Br)c2)C(=O)N3)cs1` reads 3.05%; that for `O=C1NC(=O)C(c2ccccc2Cl)=C1Nc1cccc(O)c1`, 2.82%. The value for `CCc1cccc(NC(=O)Nc2ccc(Oc3ccc4nc(NC(=O)OC)[nH]c4c3)cc2)c1` was 1.84%; that for `CC1=C(C(=O)Nc2ccc3[nH]ncc3c2)C(c2ccc3ccccc3c2)CC(=O)N1` (stereo not drawn) was 7.14%; that for `CS(=O)(=O)Nc1ccc(N/C=C2\C(=O)Nc3ccccc32)cc1` was 5.06%. The result for `COc1cc2c(cc1Nc1nc(N3CCc4ccccc43)c3cc[nH]c3n1)N(C(=O)CN(C)C)CC2` reads 85.2%; that for `CCN1CCC(CC(=O)Nc2n[nH]c3nc(-c4cccs4)c(Br)cc23)CC1`, 2.34%.

For `NCc1ccc(-c2nc(-c3ccc(Cl)c(O)c3)c(-c3ccncc3)[nH]2)cc1`, the inhibition was found to be 2.5%.

In the case of `COC(=O)Nc1nc2cc(Oc3ccc(NC(=O)Nc4cccc(C(=O)O)c4)cc3)ccc2[nH]1`, the inhibition worked out at 2.49%. `O=C(Nc1n[nH]c2nc(-c3ccco3)c(Br)cc12)C1CC1`: the inhibition was 0.63%. The result for `CCn1c(-c2nonc2N)nc2cnc(Oc3cccc(NC(=O)c4ccc(OCCN5CCOCC5)cc4)c3)cc21` reads 2.2%; that for `COc1cccc(-n2ncc3c(N/N=C/c4cccc(F)c4)ncnc32)c1`, 3.05%. The result for `Nc1ncnc2occ(-c3ccc(NC(=O)Nc4cccc(C(F)(F)F)c4)cc3)c12` reads 33.6%; that for `CCn1c(-c2nonc2N)nc2cncc(C(=O)N3CC[C@H](N)C3)c21`, 3.76%. The value for `COc1cc2ncn(-c3cc(O[C@@H](C)c4ccccc4Cl)c(C(N)=O)s3)c2cc1OC` was 8.42%; that for `CCCN1CCC(Oc2cc(Nc3nc(Nc4cccc(F)c4C(N)=O)c4cc[nH]c4n3)c(OC)cc2Cl)CC1` was 16%; that for `[O-][S+]1CCN(Cc2ccc(-c3ccc4ncnc(Nc5ccc(OCc6ccccc6)c(F)c5)c4c3)o2)CC1` was 6.08%. For the molecule `Cc1ccc(C(=O)NC2CCCCC2)cc1-c1ccc(C(=O)NCC2CC2)cc1`, the inhibition amounted to 4.17%. The result for `CNC(=O)c1cncc(/C=C/c2c(Cl)cccc2Cl)c1` reads 5.39%; that for `CN(C)c1cc2c(Nc3ccc4nc(Cc5ccccc5)[nH]c4c3)ncnc2cn1`, 10.5%; that for `CCn1c(-c2nonc2N)nc2ccncc21`, 0.13%.

With `Fc1cccc(COc2ccc(Nc3ncnc4sc(-c5cccs5)cc34)cc2Cl)c1`, the inhibition came out at 9.05%. The result for `Cc1ccc(NC(=O)c2ccnc(N3CCCC3)c2)cc1-c1ccc(C(=O)NCC2CC2)cc1` reads 1.67%.
